Bioassay records (PubChem)
Compounds with a hit are over-represented: about 12% of the library has one in this group of screens.
Pf growth 48h – inhibits P. falciparum growth in the first generation, 48 h; Potency, µM (series often up to 28.7 µM), for inactives: at the highest dose activity change, negative = inhibition, most hits filed as inhibitors; AID 504832; P. falciparum luciferase growth in erythrocytes, 48 h; 310,000 tested, 5.9% active; further: on the % scale 0 is the no-effect control and ±100 the full control effect
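Erythrocytes infected with P. falciparum carrying an integrated firefly luciferase reporter (2% hematocrit, 0.1% parasitemia final) were exposed to compounds in RPMI 1640 with 0.5% Albumax at 37 C, 5% CO2. Growth inhibition was scored as reduced luminescence.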
Pf growth 96h – inhibits malaria parasite growth, 96 h; P. falciparum luciferase reporter growth, 96 h; Potency, µM (doses to about 28.7 µM), for the others: at the top dose activity change, negative = inhibition, actives largely listed as inhibitors; 320,000 tested, 6.9% active; AID 504834; further: on the % scale 0 is the no-effect control and ±100 the full control effect
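Parasite growth measured via integrated firefly luciferase reporter in P. falciparum. Infected erythrocytes at 2% hematocrit, 0.05% parasitemia final were treated 96 hours at 37 C under 5% CO2, and luminescence was read.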
AmpC inh detg – AmpC beta-lactamase inhibition with detergent present; P00811; AmpC hydrolysis of nitrocefin, absorbance 480 nm, 0.01% Triton; Potency, µM (top dose mostly 114 µM), without a hit: top-dose activity change, negative = inhibition, most hits filed as inhibitors; 370,000 tested, 0.041% active; AID 485294;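 further: 0% = no-compound wells and -100% = no-enzyme wells; nearly all actives have a fitted effect of over 25% in size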
Target sequence (P00811 whole entry, looked up): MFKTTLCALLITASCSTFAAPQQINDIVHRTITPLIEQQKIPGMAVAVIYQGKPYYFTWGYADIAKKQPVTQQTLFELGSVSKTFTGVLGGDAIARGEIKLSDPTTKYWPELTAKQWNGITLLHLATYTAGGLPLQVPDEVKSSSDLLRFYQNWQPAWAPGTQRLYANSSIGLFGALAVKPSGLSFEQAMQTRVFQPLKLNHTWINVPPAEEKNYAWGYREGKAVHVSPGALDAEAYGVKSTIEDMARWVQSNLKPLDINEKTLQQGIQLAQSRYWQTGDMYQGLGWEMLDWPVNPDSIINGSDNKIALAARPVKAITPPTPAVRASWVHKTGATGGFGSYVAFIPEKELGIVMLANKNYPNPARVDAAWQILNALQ
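20 mM phosphate pH 7.0 + 0.01% (detergent screen) or 0.0001% Triton X-100; 5.3 nM AmpC reagent; cpd preinc 15 min RT; nitrocefin (800 uM stock) to start; A480 q20 s × 4 min; Activity was normalised to no-enzyme and no-compound control wells.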
Sm TGR block – inhibitors of Schistosoma mansoni thioredoxin glutathione reductase; purified TGR, DTNB reduction, TNB absorbance 405 nm; 360,000 tested, 3% active; AID 485364; Q962Y6; Potency, µM (doses to about 114 µM), without a hit: at the highest dose activity change, negative = inhibition, usual class: inhibitors; further: on the % scale 0 is the no-effect control and ±100 the full control effect; nearly all actives have a fitted effect of over 60% in size
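TGR 20 nM + NADPH 100 uM (dispensed conc.), cpd preinc 15 min RT; start with NADPH (500 uM addition) then DTNB (15 mM addition). Kinetic TNB absorbance, 405 nm filter. Four-parameter Hill fit across titration.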
SARS PLpro yeast – SARS-CoV PLP inhibition in yeast. S. cerevisiae expressing SARS-CoV PLpro, growth rescue. AID 485353. Potency, µM (titrated, usually from 32.9 µM), inactives show at the top dose activity, positive = growth rescue, hits mostly activators. 330,000 tested, 0.19% active; calls by dose curve; further: 0% is about no effect; nearly all actives have a fitted effect of over 55% in size
AmpC no deterg – blocks E. coli AmpC beta-lactamase in detergent-free assay; 330,000 tested, 0.52% active; P00811; Potency, µM (highest dose often 57.1 µM), for inactives: at the highest dose activity change, negative = inhibition, most hits filed as inhibitors; AmpC nitrocefin hydrolysis, absorbance 480 nm, 0.0001% Triton;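 further: plate controls were no compound for no effect and no enzyme for full effect; nearly all actives have a fitted effect of over 20% in size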
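20 mM phosphate pH 7.0 + 0.01% (detergent screen) or 0.0001% Triton X-100; 5.3 nM AmpC reagent; cpd preinc 15 min RT; nitrocefin (800 uM stock) to start; A480 q20 s × 4 min; Activity was normalised to no-enzyme and no-compound control wells.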
An asterisk follows results filed as active; i = inactive; ? = inconclusive; / = not tested or not shown; [ ] = dose if it differs, or a comment. Unless noted, the call rests on the fitted dose curve; in most records, active means well fitted curve in the direction sought with a large enough effect; inconclusive means small, poorly fitted or top-dose-only effect, or another doubt; inactive means no such curve, though single readings can be large; an effect the other way counts as inactive or inconclusive. Potency means the concentration at half of the fitted maximal effect.

SMILES	Pf growth 48h	Pf growth 96h	AmpC inh detg	Sm TGR block	SARS PLpro yeast	AmpC no deterg
CCc1ccc(NC(=O)C2CCN(C(=O)N3CC(CC)Oc4ccccc43)CC2)cc1 (stereo unspecified)	/	/	7%	-14%	/	/
Cc1nn(Cc2ccc([N+](=O)[O-])cc2)c(=O)n1-c1c(F)cccc1F	-15%	0%	-5%	1%	-1%	?
COc1ccc(CNC(=O)CSc2ncc3c(n2)-c2ccc(Cl)cc2N(Cc2ccc(F)cc2)S3(=O)=O)cc1OC	/	/	3%	7%	/	/
CC(=O)Nc1cc(C(=O)N2CCCC2)ccc1S(=O)(=O)c1ccc(C)cc1	15%	1.2µM*	1%	-20%	3%	-3%
CC[n+]1ccc(C(=O)NCc2ccccc2)cc1	249%	2%	?	-1%	3%	3%
NC(=O)c1c(NC(=O)CN2C(=O)CCC2=O)sc2c1CCCCC2	19%	42%	-2%	3%	4%	32µM*
O=C(/C=C/c1ccc(Br)o1)Nc1nccs1	204%	181%	-12%	3.2µM*	0%	-12%[11.4 µM]
N#Cc1ccc(C(=O)Nc2nnc(-c3cccs3)o2)cc1	?	?	0%	-8%	-2%	-15%
N#CC1=C(N)Oc2cc(O)ccc2C1c1ccc2c(c1)OCO2 (stereo unspecified)	4%	-13%	-1%	/	0%	-30%
CCn1nnc2c(=O)oc3ccccc3c21	-26%	4.1µM*	4%	-8%	0%	-9%
CCCCS(=O)(=O)N1C2=NC(C(=O)OC)=C(C(=O)OC)[C@@H]3N(C)c4ccc(OC)cc4[C@]23C[C@H]1C(=O)OC	10µM*	?	1%	4%	-1%	170%
COc1ccc(CNCC(O)(c2ccc(F)cc2)c2ccc(F)cc2)cc1OC	4.1µM*	2.9µM*	-2%	-3%	-2%	28%
Cc1cc(NC(=O)c2cccc(Oc3ccccc3)c2)n[nH]1	i	350%	-6%	9%	-2%	-40%
CSc1nc2c(c(=O)[nH]c(=O)n2C)n1Cc1ccccc1Cl	-13%	5.2µM*	-6%	-16%	1%	-16%
COc1ccc(NC(=O)c2sc3nc(N4CCCC4)c4c(c3c2N)CC(C)(C)OC4)cc1	13µM*	12µM*	-4%	-15%	/	67%
COc1ccccc1N(CC(=O)N(c1ccccc1)C(C)C)S(=O)(=O)c1cccs1	-11%	9.3µM*	-9%	11%	2%	3%
Cc1ccc(-c2nc(CS(=O)(=O)CC(=O)NC(C)CCc3ccccc3)c(C)o2)cc1 (stereo unspecified)	/	/	8%	-22%	/	/
Cc1ccc(OCC(=O)Nc2ccc3nc(SCC(=O)N4CCCC4)sc3c2)cc1C	/	/	14%	0%	/	/
NC(=O)[C@@H]1CC2(CC(c3cccc(NC(=O)COc4ccc(Cl)cc4)c3)=NO2)CN1C(=O)c1ccccc1 (stereo partly specified)	10µM*	13µM*	-13%	12%	0%	158%
CC(=O)Nc1cc(C(=O)N2CCC3(CC2)OCCO3)ccc1S(=O)(=O)c1ccc(C)cc1	14%	18%	-2%	11%	-1%	10%
O=C(NCc1cccc(Cl)c1)C1CCCN(c2ncnc3onc(-c4ccc(F)cc4)c23)C1 (stereo unspecified)	/	/	-6%	-2%	/	/
Cc1cccc(OCCn2c(CCCO)nc3ccccc32)c1	15µM*	?	?	3%	2%	126%
COC(=O)c1[nH]c2cccc(C)c2c1NC(=O)CN1CCN(C(=O)c2ccco2)CC1	?	12µM*	10%	?	-1%	23%
CCCCCCC(O)C/C=C/CCCCCCCC(=O)O (stereo unspecified)	2%	-7%	/	/	/	/
COCCS(=O)(=O)N(Cc1ccccc1)[C@H](C(=O)OC)C(C)C	/	/	/	/	-7%	-3%
SMILES	Pf growth 48h	Pf growth 96h	AmpC inh detg	Sm TGR block	SARS PLpro yeast	AmpC no deterg
Cc1cc(Cl)ccc1OCC(=O)O	5%	10%	-10%	6%	8%	153%
Fc1ccc(Nc2ccnc(Nc3ccc(F)cc3)n2)cc1	2.3µM*	?	-4%	3%	-46%	?
CCN(CC)P(=O)(Nc1cccc(C(F)(F)F)c1)c1ccc(N(C)C)cc1NC(=O)c1ccco1 (stereo unspecified)	2.1µM*	1.9µM*	3%	-13%	3%	24%
O=C(CN1C(=O)NC2(CCCc3ccccc32)C1=O)Nc1cccc(S(=O)(=O)N2CCCCC2)c1 (stereo unspecified)	-22%	29%	-7%	0%	23%	-29%
Cc1ccccc1NC(=S)N1CCN(c2ccccc2)CC1	?	?	-16%	-20%	1%	-31%
Cc1ccc2[nH]c(=O)c(C(c3nnnn3C3CCCC3)N(Cc3cccnc3)Cc3ccco3)cc2c1 (stereo unspecified)	?	/	2%	-22%	4%	-15%
CCOC(=O)c1cc2[nH]c3ccccc3c2[n+](-c2ccc([N+](=O)[O-])cc2)c1C	2.6µM*	?	?	8%	-27%	-8%
COc1ccc(C)cc1NS(=O)(=O)c1ccc2c(c1)CCCN2C(C)=O	/	/	7%	3%	/	/
Clc1ccccc1CN1CCN(c2ccccc2)CC1	/	17%	?	-7%	13%	-2%
Cc1ccccc1OCC(=O)OCc1cc(=O)n2nc(C3CCCCC3)sc2n1	/	/	10%	-1%	/	/
COc1cc(Cl)c(C)cc1Nc1c2c(nc3ccccc13)CCC2	/	/	7%	5%	/	/
Cc1cc(Cl)ccc1NC(=S)NCc1cccs1	-17%	?	?	3%	?	-18%
CC(NC(=O)c1cccc(N2CCCC2=O)c1)c1ccc2c(c1)OCCO2 (stereo unspecified)	?	12µM*	-4%	-2%	11%	-13%
CCNC(=O)Nc1nc2ccccc2s1	184%	296%	2%	0%	-2%	-22%
COc1ccc(CCNC(=O)CCc2c(C)nc3cc(-c4ccccc4OC)nn3c2C)c(OC)c1	/	/	1%	7%	/	/
COc1ccccc1-c1nc(C(=O)NCC2CCCO2)cc2c1[nH]c1ccccc12 (stereo unspecified)	9.3µM*	8.3µM*	-16%	-22%	-20%	45%
O=C(C1CCN(S(=O)(=O)Cc2ccccc2)CC1)N1CCN(c2ccc(F)cc2)CC1	/	/	-4%	-7%	/	/
